Drawing on PubChem BioAssay, this text covers z-score and composite z-score for eight compounds.

Each structure is given as a SMILES string. Values joined by “and” are separate entries in the source; they are usually repeats but may differ in a detail not shown here. Equal entries are not always repeated. A structure can be active in one record and inactive in another. Active and inactive are the calls of the source.

Experiment [1] is described as follows: optical density shifts of acrAB sulA E. coli – strain DRC41, OD650, 48 h, E. coli filamentation inducer project, primary screen (AID 1152).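 Also: E. coli MC1000 strain DRC41 lacking acrAB efflux pump and sulA.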 Particulars: higher = more signal, called active from +8 up or from −8 down.
Experiment [2] can be described thus: probe aLefty1 binding on compound microarray – biochemical, small-molecule microarray, 635/667 nm fluorescence, primary screen (AID 1153).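 Also: score merges spot fluorescence with signal-to-noise ratio from the scanned slide images.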 Conditions: higher = more signal.
A short description of experiment [3]: plasmodial surface anion channel blockers, osmotic lysis – cell-based, P. falciparum Indochina, OD700, 1 h, primary screen (AID 1154). Conditions: P. falciparum Indochina infected RBC osmotic lysis, higher = more signal, called active from +8 up or from −8 down.
A short description of experiment [4]: plasmodial surface anion channel blockers, osmotic lysis – cell-based, P. falciparum Indochina, OD700, 2 h, primary screen (AID 1155).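 Also: lysis reports solute entry through the parasite surface anion channel PSAC.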 Conditions: P. falciparum Indochina infected erythrocytes, higher = more signal, called active from +8 up or from −8 down.
Experiment [5] can be described thus: changes in parasitized red cell lysis, either direction – P. falciparum Indochina, OD700, 3 h, PSAC antagonist project, primary screen (AID 1156). Particulars: P. falciparum-infected erythrocytes, osmotic lysis, higher = more signal, called active from +8 up or from −8 down.
A short description of experiment [6]: plasmodial surface anion channel blockers, osmotic lysis – cell-based, P. falciparum Indochina, OD700, 18 h, primary screen (AID 1157). Particulars: P. falciparum Indochina infected erythrocytes, osmotic lysis OD700, 18 h; higher = more signal, called active from +8 up or from −8 down.
The nature of experiment [7]: S6 kinase pathway phospho-S6 level changes – cell-based, A549, cytoblot, luminescence, serum-stimulated, primary screen (AID 1158).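 Also: serum-stimulated A549 lung adenocarcinoma cells; signal is phosphorylated S6 detected by cytoblot immunostaining with HRP secondary.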 Particulars: 5 h, higher = more signal.
Experiment [8] concerns the target NADPH oxidase 2 (Homo sapiens) (UniProt P04839). Description: compounds shifting NOX2 Amplex Red fluorescence – cell-based, HEK293-NOX2, PMA-stimulated, NOX inhibitor project, primary screen (AID 1159). Also: test concentration not given here. Conditions: 45 min, higher = more signal, called active from +8 up or from −8 down.
Experiment [9] has as its target NADPH oxidase 4 (Homo sapiens) (UniProt Q9NPH5). Description: compounds shifting NOX4 Amplex Red fluorescence – cell-based, HEK293-NOX4, tetracycline-induced, NOX inhibitor project, primary screen (AID 1160). Conditions: HEK293-NOX4, Amplex Red H2O2 fluorescence, 45 min; higher = more signal, called active from +8 up or from −8 down.
Experiment [10] deals with NADPH oxidase 5 (Homo sapiens) (UniProt Q96PH1). Description: compounds shifting NOX5 Amplex Red fluorescence – cell-based, HEK293-NOX5, NOX inhibitor project, primary screen (AID 1161). Particulars: HEK293-NOX5, ionomycin, 45 min, higher = more signal.
Chain of NADPH oxidase 5 (Homo sapiens) (Q96PH1 whole entry, looked up): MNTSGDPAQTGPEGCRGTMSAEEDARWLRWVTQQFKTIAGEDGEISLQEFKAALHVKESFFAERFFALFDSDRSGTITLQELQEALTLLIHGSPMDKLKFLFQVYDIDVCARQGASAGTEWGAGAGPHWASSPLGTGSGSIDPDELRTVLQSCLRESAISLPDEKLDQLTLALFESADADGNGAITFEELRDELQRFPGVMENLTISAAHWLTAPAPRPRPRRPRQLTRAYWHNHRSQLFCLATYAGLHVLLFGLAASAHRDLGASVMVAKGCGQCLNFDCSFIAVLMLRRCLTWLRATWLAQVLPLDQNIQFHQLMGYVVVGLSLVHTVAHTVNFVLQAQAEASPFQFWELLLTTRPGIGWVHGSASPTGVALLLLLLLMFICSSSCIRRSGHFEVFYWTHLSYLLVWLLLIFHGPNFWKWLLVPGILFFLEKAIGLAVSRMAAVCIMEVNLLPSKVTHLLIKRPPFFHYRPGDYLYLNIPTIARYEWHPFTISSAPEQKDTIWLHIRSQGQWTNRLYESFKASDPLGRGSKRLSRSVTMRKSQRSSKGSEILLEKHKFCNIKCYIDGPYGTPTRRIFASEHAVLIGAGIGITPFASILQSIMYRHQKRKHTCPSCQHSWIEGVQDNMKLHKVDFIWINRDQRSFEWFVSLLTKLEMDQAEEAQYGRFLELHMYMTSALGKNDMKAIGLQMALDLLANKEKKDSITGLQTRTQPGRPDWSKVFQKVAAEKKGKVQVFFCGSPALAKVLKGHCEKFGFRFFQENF

Chain of NADPH oxidase 4 (Homo sapiens) (Q9NPH5 whole entry, looked up): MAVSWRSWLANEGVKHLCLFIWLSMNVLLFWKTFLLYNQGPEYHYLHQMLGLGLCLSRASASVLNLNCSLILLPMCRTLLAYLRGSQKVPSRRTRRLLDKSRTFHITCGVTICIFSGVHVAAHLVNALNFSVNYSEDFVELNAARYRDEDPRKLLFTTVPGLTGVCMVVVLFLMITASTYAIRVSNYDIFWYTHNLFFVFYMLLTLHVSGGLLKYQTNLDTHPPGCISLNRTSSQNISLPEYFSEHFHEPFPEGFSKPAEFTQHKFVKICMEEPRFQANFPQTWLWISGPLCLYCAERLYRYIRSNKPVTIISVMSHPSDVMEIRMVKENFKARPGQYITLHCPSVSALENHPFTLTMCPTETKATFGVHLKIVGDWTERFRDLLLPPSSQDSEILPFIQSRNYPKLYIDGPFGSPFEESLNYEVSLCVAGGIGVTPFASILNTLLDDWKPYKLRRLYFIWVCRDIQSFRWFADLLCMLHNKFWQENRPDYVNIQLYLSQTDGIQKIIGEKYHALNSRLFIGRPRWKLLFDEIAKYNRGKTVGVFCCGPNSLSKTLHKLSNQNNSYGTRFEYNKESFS
Chain of NADPH oxidase 2 (Homo sapiens) (P04839 whole entry, looked up): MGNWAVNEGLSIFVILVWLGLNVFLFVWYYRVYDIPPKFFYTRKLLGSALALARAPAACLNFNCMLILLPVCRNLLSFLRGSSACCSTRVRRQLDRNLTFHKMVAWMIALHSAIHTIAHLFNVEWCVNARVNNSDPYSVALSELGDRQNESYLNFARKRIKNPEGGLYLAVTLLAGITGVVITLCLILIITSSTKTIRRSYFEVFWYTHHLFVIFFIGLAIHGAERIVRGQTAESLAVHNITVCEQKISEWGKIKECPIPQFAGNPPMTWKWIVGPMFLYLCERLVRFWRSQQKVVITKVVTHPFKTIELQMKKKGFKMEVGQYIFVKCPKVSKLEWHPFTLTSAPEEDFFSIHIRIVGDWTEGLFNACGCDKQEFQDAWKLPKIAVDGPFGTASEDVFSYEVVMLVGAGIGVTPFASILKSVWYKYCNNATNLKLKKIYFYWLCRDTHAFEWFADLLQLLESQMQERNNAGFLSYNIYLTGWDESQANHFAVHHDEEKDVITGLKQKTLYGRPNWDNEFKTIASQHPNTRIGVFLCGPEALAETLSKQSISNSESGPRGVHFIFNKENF

On to `C#CCN1C(/C=C/c2ccccc2)C(=O)OC[C@H]1c1ccccc1` (stereo not given in full), for which the z-score in [1] is 1.75 (inactive) and 0.239 (inactive); in [3], 4.02 (inactive) and 1.57 (inactive); in [4], 0.277 (inactive) and 0.538 (inactive); in experiment [5], 0.244 (inactive) and 0.713 (inactive); in experiment [6], -0.947 (inactive) and 0.377 (inactive); in [7], 4.14 and -0.153. The z-score is 0.353 (inactive) and 1.86 (inactive) in experiment [8]; 0.0869 (inactive) and 0.344 (inactive) in experiment [9]; 0.189 and 0.518 in experiment [10]. For the same compound, in experiment [2], the composite z-score is -0.021 and -0.0536.

On to `C[C@@]1([C@@H](NC(=O)Cc2ccccc2)c2ccc(-c3ccccc3)cc2)C[C@H]1C1CCCCC1`, for which the z-score is -1.01 (inactive) and -1.14 (inactive) and -2.63 (inactive) in [1]; 2.55 (inactive) and 0.584 (inactive) and 10.1 (active) in experiment [3]; -0.208 (inactive) and 0.325 (inactive) and 1.68 (inactive) in experiment [4]; 1.01 (inactive) and 1.19 (inactive) and 0.922 (inactive) in experiment [5]; -1.51 (inactive) and 0.741 (inactive) and 0.644 (inactive) in experiment [6]; 1.28 and -0.396 and -0.729 in experiment [7]. The z-score is -4.2 (inactive) and -0.505 (inactive) and -1.36 (inactive) in experiment [8]; -5.91 (inactive) and -3.11 (inactive) and -1.7 (inactive) in experiment [9]; -3.09 and 0.173 and 0.832 in [10]. The composite z-score in [2] was 1.31 and 1.96 and -0.533.

For the compound `CO[C@H]1COC(=O)CC=C[C@@H](C)COC(=O)[C@@H](OCc2ccccc2)C=C[C@@H]1C`, the z-score was 1.08 (inactive) in experiment [1]; 1 (inactive) in experiment [3]; -0.104 (inactive) in experiment [4]; 0.362 (inactive) in [5]; -0.0412 (inactive) in experiment [6]; 0.21 in [7]. For the same compound, the z-score is 0.46 (inactive) in experiment [8], 1.19 (inactive) in experiment [9] and 0.308 in experiment [10]. Also, the composite z-score in [2] was -0.334.

For `C=CCN(CCCC)C(=O)C1N(CCOCCO)C(=O)C2C(C(=O)O)C3C=CC21O3` (stereo not given), the z-score in [1] is 0.151 (inactive) and -0.207 (inactive); in experiment [3], 0.461 (inactive) and -0.326 (inactive); in experiment [4], 0.703 (inactive) and 0.124 (inactive); in experiment [5] it was -0.668 (inactive) and -0.506 (inactive); in experiment [6] it was 0.0875 (inactive) and 0.111 (inactive); in [7], -0.0621 and 0.53. Further, the z-score is 0.502 (inactive) and 0.676 (inactive) in experiment [8]; -1.77 (inactive) and -2.02 (inactive) in [9]; -0.512 and 0.152 in [10]. Also, the composite z-score in experiment [2] is -0.191 and -0.454.

For `C=CCN(C(=O)C(c1cccs1)N(C(=O)/C=C\C(=O)O)C(C)(C)CO)C(C)(C)C` (stereo not given), the z-score was 2.48 (inactive) and 1.85 (inactive) in experiment [1]; -0.534 (inactive) and -0.537 (inactive) in experiment [3]; -1.13 (inactive) and -0.574 (inactive) in experiment [4]; -0.936 (inactive) and -0.092 (inactive) in experiment [5]; -1.37 (inactive) and -0.725 (inactive) in [6]; 1.6 and 0.974 in experiment [7]. Also, the z-score in [8] was -0.192 (inactive) and -0.0748 (inactive); in experiment [9], -0.755 (inactive) and -0.588 (inactive); in experiment [10], 0.163 and 0.51. For the same compound, in [2], the composite z-score was -0.0647 and -0.103.

`CCOC(=O)C[C@H]1[C@H](OC(=O)c2ccccc2-c2ccccc2)[C@@H](NC(=O)c2ccccc2)c2cc(OCCCO)ccc2N1C(=O)c1ccc2ccccc2n1`: the z-score in experiment [1] was 0.869 (inactive) and -0.664 (inactive); in experiment [3], 5.24 (inactive) and 2.8 (inactive); in [4], 0.709 (inactive) and 0.295 (inactive); in experiment [5], 0.195 (inactive) and -0.416 (inactive); in experiment [6], 0.353 (inactive) and 0.188 (inactive); in experiment [7], 0.649 and -0.172. Further, the z-score in experiment [8] is -0.556 (inactive) and -1.18 (inactive); in [9] it was 0.848 (inactive) and 0.921 (inactive); in experiment [10] it was 2.2 and 0.732. Moreover, the composite z-score in experiment [2] was 0.126 and 0.341.

On to `O=C1NC(=O)C2C1C=CC(C(O)c1ccc([N+](=O)[O-])cc1)N2Nc1ccc(Cl)cc1Cl` (stereo not given), for which the z-score was 0.302 (inactive) and 1.01 (inactive) in experiment [1]; 9.67 (active) and 3.11 (inactive) in [3]; 0.913 (inactive) and 0.168 (inactive) in experiment [4]; 0.538 (inactive) and -0.138 (inactive) in [5]; -0.988 (inactive) and -1.28 (inactive) in [6]; 0.474 and 0.7 in experiment [7]. Moreover, the z-score was 0.313 (inactive) and 0.609 (inactive) in [8]; -5.29 (inactive) and -4.55 (inactive) in [9]; -1.98 and -1.75 in [10]. Also, in experiment [2], the composite z-score was 0.134 and 0.623.

Consider `COC(=O)[C@H](C)NC(=O)CCC1CC(OC(=O)NCCc2ccc(F)cc2)CC2(CCCC(COC(=O)NCCCN3CCCC3=O)O2)O1` (stereo not given in full), for which the z-score in experiment [1] is -0.184 (inactive); in experiment [3] it was -0.798 (inactive); in [4], -0.744 (inactive); in experiment [5] it was 1.05 (inactive); in experiment [6], 0.298 (inactive); in experiment [7], 0.244. Also, the results for the z-score in experiment [8], in experiment [9] and in experiment [10] were 1.32 (inactive), 0.113 (inactive) and -0.0138, respectively. Besides, the composite z-score in [2] was -0.294.
